Spn MK inh – S. pneumoniae MK inhibitors, primary screen, biochemical, PK/LDH-coupled NADH absorbance; mevalonate kinase [Streptococcus pneumoniae D39]; purified MK, PK/LDH-coupled NADH absorbance 340 nm; inhibition, % at 10 µM; hit rate 0.48% among 65,000; AID 555, 2006;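 active = ranked among the strongest by inhibition in the single 10 µM screen, a fixed top-ranked set picked for dose follow-up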
Autofluor 339 – intrinsic fluorescence of library compounds, ex339/em460 – biochemical, MLSMR library, data from DPM-DC assay, artefact control, profiling panel; fluorescence fold increase at 10 µM; hit rate 5.5% among 65,000; compound autofluorescence, ex339/em460 nm, NADH buffer; hits give high values; 1 = no-compound wells, NADH background; AID 709, 2007;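 active = at 10 µM, mean starting fluorescence two-fold or more over control wells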;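 note: signal is the first read of a kinetic run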
Abs 340nm – compound light absorbance at 340 nm, profiling panel, artefact control, biochemical, MLSMR library, data from PS, PMK, MK assays | 65,000 tested, under 10 active | AID 708, 2007 | compound absorbance at 340 nm, fold over control | fold change at 10 µM;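 active = at 10 µM dose, initial 340 nm absorbance at least 2 fold that of control wells; inactive = change under 2 fold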;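 note: initial absorbance extrapolated from kinetic A340 decline of NADH oxidation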
DPM-DC inhibit – S. pneumoniae DPM-DC inhibitors, primary screen, biochemical, PK/LDH-coupled NADH fluorescence. diphosphomevalonate decarboxylase (Streptococcus pneumoniae D39). purified DPM-DC. calls only at 10 µM. hit rate 0.49% among 65,000;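 active = the 320 compounds with the highest percent inhibition in the single-dose primary screen, excluding strongly autofluorescent ones, cut at about 32% in these data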;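 note: kinetic rate of NADH fluorescence loss reporting ADP formed by the decarboxylase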
NADH enzymes – inhibitors of PK/LDH coupling enzymes, profiling panel, artefact control, biochemical, MLSMR library | coupled PK/LDH NADH assays, four targets | IC50, µM (titrated, usually from 10 µM), inactives show at the highest dose inhibition | hit rate 0.02% among 65,000 | AID 774, 2007;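 active = single-dose screening hits from any of four coupled enzyme assays that gave an IC50 when retested across doses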;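 note: the DPM-DC format reads NADH fluorescence rather than 340 nm absorbance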
PMK inhibit – S. pneumoniae PMK inhibitors, primary screen, biochemical, mevalonate pathway, pilot trial included; purified PMK, PK/LDH-coupled NADH absorbance 340 nm; inhibition, % at 10 µM; hit rate 0.49% among 65,000; AID 539, 2006;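 active = top-ranked compounds by inhibition in the single 10 µM screen, taking a fixed number of the strongest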;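 note: 0% = full reaction with DMSO carrier and 100% = background rate without enzyme reaction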
The depositor's hits bear a star; [ ] = another dose, or the depositor's remark. Compounds with a hit are over-represented: about 6.5% of the library has one in this group of screens.

`OCCN1CCN(c2nc(-c3ccccc3)nc3c2oc2ccccc23)CC1` gave Spn MK inh 9, Autofluor 339 1.1, Abs 340nm 1, DPM-DC inhibit inactive, NADH enzymes 10% and PMK inhibit 17.
CCCOc1ccc2c(C)c(CC(=O)OC)c(=O)oc2c1 was read as Spn MK inh 9, Autofluor 339 3.7*, Abs 340nm 1.1, NADH enzymes 8% and PMK inhibit 6.
COc1ccc(S(C)(=O)=O)cc1S(C)(=O)=O was read as Spn MK inh 8, Autofluor 339 1.1, Abs 340nm 1, DPM-DC inhibit inactive, NADH enzymes 10% and PMK inhibit 12.
Cc1ccc2[nH]c3c(N4CCOCC4)ncnc3c2c1 was read as Spn MK inh 2, Autofluor 339 2.5*, Abs 340nm 1, NADH enzymes 2% and PMK inhibit 0.
For Cc1cc(C(=O)NCc2ccccc2Br)no1 the results were Spn MK inh 1, Autofluor 339 1.1, Abs 340nm 1, DPM-DC inhibit inactive, NADH enzymes 2% and PMK inhibit 5.
Screening CCCCn1c(=O)[nH]c(=O)c2c1nc(-c1ccc(C#N)cc1)n2C1CCCC1 returned Spn MK inh 0, Autofluor 339 5.2*, Abs 340nm 1, NADH enzymes 9% and PMK inhibit 17.
CCOC(=O)C1=C(C)NC(SCC(=O)Nc2cc(C)on2)=C(C#N)C1c1cccs1 (stereo unspecified) was read as Spn MK inh 7, Autofluor 339 1.2, Abs 340nm 1, DPM-DC inhibit inactive, NADH enzymes 4% and PMK inhibit 5.
Nc1[nH]nc2nc(N3CCCC3)nc(-c3ccccc3)c12 was read as Spn MK inh 9, Autofluor 339 0.98, Abs 340nm 1, DPM-DC inhibit inactive, NADH enzymes 3% and PMK inhibit 16.
Screening CCOC(=O)C1CCN(S(=O)(=O)c2ccc(C(=O)OC)cc2)CC1 returned Spn MK inh 2, Autofluor 339 1, Abs 340nm 1.1, DPM-DC inhibit inactive, NADH enzymes 6% and PMK inhibit 16.
Screening Clc1ccc(OCc2cn3cccnc3n2)c2ncccc12 returned Spn MK inh 0, Autofluor 339 2.1*, Abs 340nm 1, NADH enzymes 7% and PMK inhibit 14.
For COc1cc2c(C#N)c(N3CCOCC3)nc(N)c2c(N)n1 the results were Spn MK inh 0, Autofluor 339 3.4*, Abs 340nm 1, NADH enzymes 2% and PMK inhibit 13.
For COc1ccc(NC(=O)c2nnn(Cc3ccc(SC)cc3)c2N)c(OC)c1 the results were Spn MK inh 11, Autofluor 339 1.5, Abs 340nm 1.1, DPM-DC inhibit active, NADH enzymes 29% and PMK inhibit 0.
`Cc1[nH]c2c(C)cccc2c(=O)c1Br` gave Spn MK inh 10, Autofluor 339 0.98, Abs 340nm 1, DPM-DC inhibit inactive, NADH enzymes 4% and PMK inhibit 13.
For CCOc1cc2[nH]c(=O)n(CCCCC(=O)NC3CCCCCC3)c(=O)c2cc1OCC the results were Spn MK inh 8, Autofluor 339 2.3*, Abs 340nm 1.1, DPM-DC inhibit inactive, NADH enzymes 6% and PMK inhibit 5.
Screening O=C(CN1c2cccc3cccc(c23)S1(=O)=O)N1CCOCC1 returned Spn MK inh 8, Autofluor 339 2.8*, Abs 340nm 0.99, DPM-DC inhibit active[fluoresces], NADH enzymes 1% and PMK inhibit 3.
CCC(=O)N1CCN(c2ccccc2NC(=O)COc2ccccc2Cl)CC1 was read as Spn MK inh 12, Autofluor 339 1.1, Abs 340nm 1.1, DPM-DC inhibit inactive, NADH enzymes 5% and PMK inhibit 4.

Compound activity deposited in PubChem by SRMLSC.
